# GRIN3A LBD mod – modulators (binders) of human NR3A ligand-binding domain; NR3A LBD differential scanning fluorimetry, Tm shift; 0% = protein alone, 100% = glycine-bound protein; hit rate 2.5% among 340,000; AID 1259313; Tm shift relative to glycine control, % at 25 µM;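 active = melting temperature shift of at least 10% of the positive control shift, at one fixed dose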
# CR mimetic SO – caloric restriction mimetics inhibiting age-related superoxide in yeast | S. cerevisiae aged cells, superoxide DHE fluorescence; active compounds read low | superoxide response (% of plate mean), % at 10 µM | hit rate 0.18% among 330,000;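 active = superoxide response under a set limit, about three screen SD below normal, cut at about 65% in these data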;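 also: yeast aged for seven days with compound at 30 °C before DHE staining; 100% = average MFI of all compound-treated wells on the plate with controls excluded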
# UBC13 inh – inhibitors of human UBC13 polyubiquitin chain formation; P61088; AID 485273; inhibition, % at 20 µM; TR-FRET; hit rate 0.47% among 330,000; in the data active = inhibition above about 45%, passing the limit was not always enough; inconclusive = no clear call, values can overlap the other calls
# Target sequence (P61088 whole entry, looked up): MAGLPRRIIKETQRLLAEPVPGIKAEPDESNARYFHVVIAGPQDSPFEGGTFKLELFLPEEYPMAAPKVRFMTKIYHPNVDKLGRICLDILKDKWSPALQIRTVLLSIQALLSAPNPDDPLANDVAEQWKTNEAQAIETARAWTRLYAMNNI
# NALP1 yeast inh – NALP1 inhibition | inhibition, % at 10 µM | AID 2071 | S. cerevisiae NALP1/ASC/caspase-1 growth, X-gal OD620, 72 h | hit rate 0.61% among 280,000; in the data active = inhibition mostly above about 24%, no sharp cut-off; inactive = mostly below about 32%
# dFosB activator – activators of mouse delta FosB homodimer. hit rate 0.99% among 340,000. activation, % at 25 µM. P13346. purified delta FosB, TAMRA-CDK5 oligo fluorescence polarization; percent of positive-control signal above neutral wells;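 active = mean activation above about 17%, with every replicate also reaching it, limit read from the data, passing the limit was not always enough; inconclusive = only one of the two conditions met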
# Target sequence (P13346 whole entry, looked up): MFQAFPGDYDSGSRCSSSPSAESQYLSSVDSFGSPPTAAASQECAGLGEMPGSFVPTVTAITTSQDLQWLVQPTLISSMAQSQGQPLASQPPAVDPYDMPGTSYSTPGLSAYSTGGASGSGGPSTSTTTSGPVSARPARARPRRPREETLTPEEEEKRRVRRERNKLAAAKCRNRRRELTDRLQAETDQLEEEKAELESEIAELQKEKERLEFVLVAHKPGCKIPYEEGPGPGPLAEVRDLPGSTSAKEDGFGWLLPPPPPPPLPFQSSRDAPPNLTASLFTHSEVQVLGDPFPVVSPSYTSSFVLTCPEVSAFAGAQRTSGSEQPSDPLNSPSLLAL
# Active calls of the source: *; ? = inconclusive; · = no result shown. This is a sample that favours compounds with a hit; in the whole collection about 4.3% have one here.
SMILES,GRIN3A LBD mod,CR mimetic SO,UBC13 inh,NALP1 yeast inh,dFosB activator
CCn1nc(-c2cccs2)nc2c(=O)n(C)c(=O)nc1-2,0,·,·,33*,-28
COCCO[C@H]1CCC2C3CC=C4C[C@@H](O)CC[C@]4(C)C3CC[C@@]21C (some centres undefined),1,98,14,·,0
CC12CC(O)C3C(CCC4=CC(=O)CCC43C)C1CCC2=O (centres undefined),-1,·,·,·,1
c1ccc2c(c1)-c1cccc3cccc-2c13,2,112,?,·,-3
Oc1c(Cl)c(Cl)c(Cl)c(Cl)c1Cl,19*,99,-11,·,0
CCn1c(O)c(C=Nc2ccc(N3CCOCC3)c(Br)c2)c(=O)n(CC)c1=S,4,99,-14,24,24*
COc1c(O)cc2c(c1OC)-c1ccc(OC)c(=O)cc1C(NC(C)=O)CC2 (centres undefined),-3,·,·,·,1
ClCCN(CCCl)c1ccc(C=Cc2ccncn2)cc1,4,·,·,·,·
CNC(=O)N(C)c1ccc(C(O)(C(=O)OC)C(F)(F)F)cc1 (centres undefined),2,112,6,42*,-8
Cc1cc(C)cc(N2C(=O)NC(=O)/C(=C\c3cccn3-c3ccc(Cl)cc3)C2=O)c1,2,118,-27,17,-8
CN(C)c1ccc(/C=C/c2cc[n+](C)c3ccccc23)cc1,0,·,·,-30,93*
C[C@]12CC[C@@H](O)C[C@@H]1CC[C@@H]1[C@@H]2CC[C@]2(C)[C@@H](O)CC[C@@H]12,-4,80,-7,33,-2
CCN1C(=O)C(=C/C=C/c2ccco2)C(=O)N(CC)C1=S,-5,94,-26,12,57*
COc1ccc(CNCCc2ccccc2F)c(OC)c1C,1,98,9,4,-2
CC(C)(C)C(=O)NC1CCSC1=O (centres undefined),·,99,2,-3,·
CCCCn1c(C)c(C(=O)O)c2cc(OC)c3ccccc3c21,2,67,-8,2,-7
C[C@]12CC(=O)CC1CCC1C2CC[C@@]2(C)C1CC[C@@H]2O (some centres undefined),4,72,-8,42*,-6
O=C1CN=C(c2ccc(Br)cc2)c2oc3ccccc3c2N1,2,99,6,23,4
Cc1cccc(-n2c(C)nc3ccc(Cl)cc3c2=O)c1,1,97,6,0,-1
Nc1c(C(=O)NCCCc2ccccc2)c2nc3ccccc3nc2n1Cc1cccs1,22*,93,-3,7,-1
O=C(Cc1cc(=O)oc2cc(O)ccc12)NN=Cc1ccc(N(CCCl)CCCl)cc1,18*,·,·,·,-4
CCN(CC)P(=O)(NC(=O)c1cccn1C)N(CC)CC,0,101,22,14,-10
CCC1([N+](=O)[O-])COP(=O)(NCc2cccnc2)OC1 (centres undefined),13*,·,·,·,1
O=C1NC(=O)N(c2ccccc2F)C(=O)/C1=C/c1ccc(Sc2nc3ccccc3[nH]2)o1,102*,102,·,11,27*
N#Cc1ncc(N=Cc2ccc(N(CCCl)CCCl)cc2)s1,-2,·,·,·,2
SMILES,GRIN3A LBD mod,CR mimetic SO,UBC13 inh,NALP1 yeast inh,dFosB activator
Cc1cc(O)c2c(c1)C(=O)C13C(=C2O)C(=O)[C@H]2[C@@H](O)[C@@H]1[C@H]1[C@H](O)[C@@H]3C(=O)C3=C(O)c4c(O)cc(C)cc4C(=O)C312 (some centres undefined),0,133,-195,·,-4
O=c1[nH]c(=O)n(-c2ccccc2Cl)c(O)c1C=NCCN1CCCCC1,401*,94,-1,·,1
CN1C(=O)NC(=O)C2(CCCC2)C1=O,-1,·,·,·,5
Cc1ccc(-n2c(C)nc3ccccc3c2=O)cc1C,0,95,-6,16,1
CCCCOCCCn1c(N)c(C(=O)OCCOC)c2nc3ccccc3nc21,-1,100,-17,-7,-10
CNC(=O)Oc1ccc2ncccc2c1,-1,109,6,52*,2
Fc1ccc(C[n+]2c(-c3ccccc3)cc(-c3ccccc3)cc2-c2ccccc2)cc1,-6,91,34,·,·
COc1cc(OC)c(OC)cc1/C=C1/C(=O)NC(=O)N(Cc2ccccc2)C1=O,2,113,-4,4,-13
COc1cc2c(cc1OC)-c1c3c(cc4c1[C@@H](C2)N(C)CC4)OCO3,-5,125,-258,15,11
COC1=C(OC)[C@]23CCc4ccc(OC)c(OC)c4[C@]2(CCN3C)CC1=O,13*,104,1,·,-6
COc1ccc2c(c1O)[C@]13CCN(C)[C@H](C2)[C@@H]1CCC(=O)C3,-1,101,-4,14,-2
Cc1cc(C)c2c(ccc3cccc[n+]32)c1,2,105,-6,·,·
Brc1ccc2c(c1)C(OC1CN3CCC1CC3)c1ccccc1CS2 (centres undefined),5,100,15,57*,-1
C=CCn1c(=O)c(C=Nc2c(OC)cccc2[N+](=O)[O-])c(O)n(CCCC)c1=O,-6,88,-7,31,-4
CCN1/C(=C\C=C\C2=[N+](CC)c3ccccc3C2(C)C)C(C)(C)c2ccccc21,-403,123,-257,3,52*
CN1C(=O)C(=Cc2ccc(OCC(=O)Nc3ccccc3)cc2)C(=O)N(C)C1=O,-1,104,11,2,-9
Cn1c(=O)[nH]c2nncnc2c1=O,-1,60*,-5,·,-5
COc1ccc(N2C(=O)/C(=C/C=C/c3ccccc3[N+](=O)[O-])C(=O)NC2=S)cc1,100*,·,-11,16,·
Cc1ncc(CN2CCCC(C(=O)c3cccc(Cl)c3)C2)s1 (centres undefined),1,111,8,-7,-10
CCOC(=O)C(C)Oc1cc(C)cc2oc(=O)c3c(c12)CCCC3 (centres undefined),15*,104,1,7,-15
CC1CN(O)C2CCc3nonc3C12O (centres undefined),1,104,6,15,16*
CC(=O)Nc1ccc(C(=O)OCC(=O)Nc2ccc(Cl)cc2C(=O)c2ccccc2)cc1,-2,67,3,33,3
c1ccc2c(c1)[IH]c1ccccc1-2,-1,·,·,·,33*
COc1cc(/C=C/[N+](=O)[O-])ccc1O,-3,132,-51,94*,3
CCOc1cc(CNCCc2c[nH]c3ccccc23)cc(Cl)c1OCC,-3,98,39,54*,-8
CCOC(=O)c1c(NC(=O)c2c(N)n(CCCOC)c3nc4ccccc4nc23)sc2c1CCCC2,24*,102,22,26,1
CCCCOc1nc2ccccc2c(=O)n1-c1ccccc1,13*,98,10,14,-14
